Assay results published in the supplement of paper PMC11732987, “Enantioselective OTUD7B fragment discovery through chemoproteomics screening and high-throughput optimisation” (Communications Chemistry, 2025).

Columns and labels:
Test in all cases: log2 ratio of Biotin-Ahx-Ub-VS probe labelling (fragment/DMSO); higher = less target engagement (more negative = stronger competition), active = hit call of the paper (q ≤ 0.05, log2 ratio ≤ -1)
Settings in all cases: compound concentration: 200 uM; treatment time: 3 h
USP42 = molecular target: T1, USP42 (UniProt Q9H9J4)
T1 sequence (whole entry): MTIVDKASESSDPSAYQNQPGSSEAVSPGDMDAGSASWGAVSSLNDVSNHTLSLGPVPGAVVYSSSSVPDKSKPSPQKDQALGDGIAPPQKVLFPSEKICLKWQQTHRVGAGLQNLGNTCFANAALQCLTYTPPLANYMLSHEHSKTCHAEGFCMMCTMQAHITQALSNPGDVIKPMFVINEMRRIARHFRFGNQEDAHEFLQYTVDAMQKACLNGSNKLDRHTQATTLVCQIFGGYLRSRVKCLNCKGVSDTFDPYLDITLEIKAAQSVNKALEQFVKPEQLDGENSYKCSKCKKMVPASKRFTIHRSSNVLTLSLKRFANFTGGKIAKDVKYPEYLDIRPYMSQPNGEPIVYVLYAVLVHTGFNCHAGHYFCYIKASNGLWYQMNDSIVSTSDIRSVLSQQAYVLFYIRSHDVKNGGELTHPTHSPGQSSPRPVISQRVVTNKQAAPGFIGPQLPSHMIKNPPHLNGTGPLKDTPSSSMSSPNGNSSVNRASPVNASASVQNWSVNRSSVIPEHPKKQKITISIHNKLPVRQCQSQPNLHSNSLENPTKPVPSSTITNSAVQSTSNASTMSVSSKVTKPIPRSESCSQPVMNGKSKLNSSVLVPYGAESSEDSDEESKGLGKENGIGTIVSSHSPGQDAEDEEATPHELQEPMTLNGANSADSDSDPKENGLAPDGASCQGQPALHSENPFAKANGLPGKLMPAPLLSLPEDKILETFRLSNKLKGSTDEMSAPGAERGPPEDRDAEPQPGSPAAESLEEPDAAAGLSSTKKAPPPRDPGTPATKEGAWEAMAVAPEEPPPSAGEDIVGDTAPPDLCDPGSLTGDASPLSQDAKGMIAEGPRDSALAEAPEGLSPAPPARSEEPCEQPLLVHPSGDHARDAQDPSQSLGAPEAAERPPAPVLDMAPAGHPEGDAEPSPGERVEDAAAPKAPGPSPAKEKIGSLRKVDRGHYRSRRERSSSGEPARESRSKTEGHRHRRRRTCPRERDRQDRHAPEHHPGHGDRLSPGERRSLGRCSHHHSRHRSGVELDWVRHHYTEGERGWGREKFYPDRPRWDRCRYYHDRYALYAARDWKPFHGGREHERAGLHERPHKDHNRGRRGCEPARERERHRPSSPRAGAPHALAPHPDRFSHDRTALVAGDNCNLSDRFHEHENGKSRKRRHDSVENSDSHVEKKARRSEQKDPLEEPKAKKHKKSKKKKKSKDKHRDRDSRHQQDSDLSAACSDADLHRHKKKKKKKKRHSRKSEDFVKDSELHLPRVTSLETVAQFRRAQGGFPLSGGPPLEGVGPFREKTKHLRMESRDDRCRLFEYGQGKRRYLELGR
Summary of the method: (§1)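 HEK293T lysate in Tris/CHAPS/IGEPAL buffer with protease inhibitors (495 µg per sample) was given fragment at 200 µM or vehicle for 3 h, in triplicate. It then received Biotin-Ahx-Ub-VS at 0.5 µM final for 1 h. Labelled DUBs were NeutrAvidin-enriched, digested with LysC and trypsin, and run by diaPASEF LC-MS/MS. Values are average log2 fragment/vehicle ratios by unpaired t-test on global-median-normalised Spectronaut quantities of proteins with ≥2 unique peptides.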

USP46 = USP46 (UniProt P62068)
USP46, sequence (P62068 whole entry): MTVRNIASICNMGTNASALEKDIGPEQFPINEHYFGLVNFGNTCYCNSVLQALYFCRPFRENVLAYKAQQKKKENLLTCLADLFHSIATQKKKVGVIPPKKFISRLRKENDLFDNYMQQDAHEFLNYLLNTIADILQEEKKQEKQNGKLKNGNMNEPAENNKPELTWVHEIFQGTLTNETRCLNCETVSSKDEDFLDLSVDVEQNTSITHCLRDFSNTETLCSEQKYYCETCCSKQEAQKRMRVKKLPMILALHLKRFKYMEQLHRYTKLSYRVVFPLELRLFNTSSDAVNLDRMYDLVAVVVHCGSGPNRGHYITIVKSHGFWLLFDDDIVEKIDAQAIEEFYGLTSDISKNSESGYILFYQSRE
Summary of the method: as §1

USP47 = molecular target: T2, USP47 (UniProt Q96K76)
T2 sequence (whole entry): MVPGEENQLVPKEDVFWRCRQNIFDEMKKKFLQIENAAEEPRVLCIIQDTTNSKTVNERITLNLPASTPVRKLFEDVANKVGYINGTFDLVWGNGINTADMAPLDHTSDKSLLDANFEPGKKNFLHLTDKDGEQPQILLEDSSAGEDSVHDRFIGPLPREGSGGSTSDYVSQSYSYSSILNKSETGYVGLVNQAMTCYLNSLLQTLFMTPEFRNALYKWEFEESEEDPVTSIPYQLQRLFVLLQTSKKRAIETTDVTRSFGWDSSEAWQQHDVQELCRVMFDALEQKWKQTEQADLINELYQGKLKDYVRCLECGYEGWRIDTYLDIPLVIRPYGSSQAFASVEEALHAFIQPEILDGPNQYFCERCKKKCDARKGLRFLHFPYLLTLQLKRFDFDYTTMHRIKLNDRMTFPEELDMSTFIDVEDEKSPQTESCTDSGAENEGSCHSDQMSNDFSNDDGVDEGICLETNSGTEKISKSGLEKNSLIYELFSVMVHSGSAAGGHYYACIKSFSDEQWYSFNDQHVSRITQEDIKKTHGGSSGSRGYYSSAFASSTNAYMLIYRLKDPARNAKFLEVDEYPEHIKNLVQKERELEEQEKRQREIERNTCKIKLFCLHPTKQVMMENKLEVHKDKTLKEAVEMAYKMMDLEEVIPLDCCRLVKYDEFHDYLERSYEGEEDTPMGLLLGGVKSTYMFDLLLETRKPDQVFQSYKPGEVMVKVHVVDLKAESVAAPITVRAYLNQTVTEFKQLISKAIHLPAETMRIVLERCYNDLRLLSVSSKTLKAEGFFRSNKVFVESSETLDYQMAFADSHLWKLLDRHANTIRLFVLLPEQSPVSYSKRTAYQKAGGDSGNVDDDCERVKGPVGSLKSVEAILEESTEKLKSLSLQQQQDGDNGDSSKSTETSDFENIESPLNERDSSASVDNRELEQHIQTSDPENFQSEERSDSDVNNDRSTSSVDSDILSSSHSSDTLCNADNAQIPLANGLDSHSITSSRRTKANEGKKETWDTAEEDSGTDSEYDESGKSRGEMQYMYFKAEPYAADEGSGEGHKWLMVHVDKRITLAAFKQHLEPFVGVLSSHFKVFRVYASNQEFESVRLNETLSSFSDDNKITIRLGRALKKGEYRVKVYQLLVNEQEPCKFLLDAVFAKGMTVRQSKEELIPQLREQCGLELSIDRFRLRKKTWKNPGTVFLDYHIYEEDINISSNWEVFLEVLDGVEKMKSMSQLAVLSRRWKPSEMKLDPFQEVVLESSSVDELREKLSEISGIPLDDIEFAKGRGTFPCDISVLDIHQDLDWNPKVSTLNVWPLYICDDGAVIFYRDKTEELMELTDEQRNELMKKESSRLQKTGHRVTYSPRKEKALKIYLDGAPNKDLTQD
Summary of the method: as §1

USP48 = molecular target: T3, USP48 (UniProt Q86UV5)
T3 sequence (whole entry): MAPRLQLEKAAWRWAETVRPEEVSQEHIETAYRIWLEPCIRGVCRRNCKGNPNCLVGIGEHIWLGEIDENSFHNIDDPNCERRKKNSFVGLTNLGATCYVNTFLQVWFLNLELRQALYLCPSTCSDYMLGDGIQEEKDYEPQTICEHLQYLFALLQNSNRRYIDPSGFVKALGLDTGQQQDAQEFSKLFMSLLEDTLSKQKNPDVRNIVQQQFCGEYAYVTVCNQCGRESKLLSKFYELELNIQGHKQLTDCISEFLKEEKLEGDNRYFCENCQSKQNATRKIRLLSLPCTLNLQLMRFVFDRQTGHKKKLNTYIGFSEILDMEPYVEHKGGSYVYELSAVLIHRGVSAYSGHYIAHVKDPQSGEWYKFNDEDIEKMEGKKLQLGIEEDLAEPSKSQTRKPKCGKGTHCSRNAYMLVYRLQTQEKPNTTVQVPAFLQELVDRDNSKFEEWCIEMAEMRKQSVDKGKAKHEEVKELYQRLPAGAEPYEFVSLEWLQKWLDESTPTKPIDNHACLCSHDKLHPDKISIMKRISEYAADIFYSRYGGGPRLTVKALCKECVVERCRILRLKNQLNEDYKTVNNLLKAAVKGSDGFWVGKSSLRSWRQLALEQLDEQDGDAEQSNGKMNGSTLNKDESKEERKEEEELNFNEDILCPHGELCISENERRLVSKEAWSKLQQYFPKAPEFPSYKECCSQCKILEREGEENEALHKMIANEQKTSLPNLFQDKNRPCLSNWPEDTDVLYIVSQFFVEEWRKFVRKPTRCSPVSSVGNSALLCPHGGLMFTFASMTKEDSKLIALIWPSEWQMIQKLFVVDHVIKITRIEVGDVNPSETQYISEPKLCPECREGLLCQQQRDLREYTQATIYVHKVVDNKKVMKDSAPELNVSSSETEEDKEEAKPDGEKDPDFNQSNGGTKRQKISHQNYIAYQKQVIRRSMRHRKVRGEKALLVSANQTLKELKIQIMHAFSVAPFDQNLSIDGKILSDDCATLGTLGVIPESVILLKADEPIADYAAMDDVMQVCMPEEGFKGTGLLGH
Summary of the method: as §1

USP5 = molecular target: T4, USP5 (UniProt P45974)
T4 sequence (whole entry): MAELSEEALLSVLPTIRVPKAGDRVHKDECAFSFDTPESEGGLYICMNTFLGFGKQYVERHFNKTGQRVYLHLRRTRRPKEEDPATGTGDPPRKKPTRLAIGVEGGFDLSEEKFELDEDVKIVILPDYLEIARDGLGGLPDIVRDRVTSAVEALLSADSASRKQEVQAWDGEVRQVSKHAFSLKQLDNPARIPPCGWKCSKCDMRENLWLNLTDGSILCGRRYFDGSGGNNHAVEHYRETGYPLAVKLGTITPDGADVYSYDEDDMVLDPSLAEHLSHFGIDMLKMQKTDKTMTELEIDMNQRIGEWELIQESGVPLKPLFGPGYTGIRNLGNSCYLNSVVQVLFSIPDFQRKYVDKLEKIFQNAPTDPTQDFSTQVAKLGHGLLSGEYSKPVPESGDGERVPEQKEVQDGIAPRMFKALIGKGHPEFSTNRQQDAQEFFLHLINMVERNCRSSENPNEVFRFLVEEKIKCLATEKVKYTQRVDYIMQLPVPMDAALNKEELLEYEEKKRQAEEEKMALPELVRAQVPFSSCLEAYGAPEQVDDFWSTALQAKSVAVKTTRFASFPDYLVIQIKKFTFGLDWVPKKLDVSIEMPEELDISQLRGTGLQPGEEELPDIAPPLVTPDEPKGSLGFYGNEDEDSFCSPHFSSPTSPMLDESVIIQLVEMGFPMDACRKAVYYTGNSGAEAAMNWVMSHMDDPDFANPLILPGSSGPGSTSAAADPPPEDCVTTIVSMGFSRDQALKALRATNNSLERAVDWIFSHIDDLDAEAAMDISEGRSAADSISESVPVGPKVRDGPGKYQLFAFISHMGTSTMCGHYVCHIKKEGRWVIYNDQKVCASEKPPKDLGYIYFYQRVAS
Summary of the method: as §1

USP54 = USP54 (UniProt Q70EL1)
USP54, sequence (Q70EL1 whole entry): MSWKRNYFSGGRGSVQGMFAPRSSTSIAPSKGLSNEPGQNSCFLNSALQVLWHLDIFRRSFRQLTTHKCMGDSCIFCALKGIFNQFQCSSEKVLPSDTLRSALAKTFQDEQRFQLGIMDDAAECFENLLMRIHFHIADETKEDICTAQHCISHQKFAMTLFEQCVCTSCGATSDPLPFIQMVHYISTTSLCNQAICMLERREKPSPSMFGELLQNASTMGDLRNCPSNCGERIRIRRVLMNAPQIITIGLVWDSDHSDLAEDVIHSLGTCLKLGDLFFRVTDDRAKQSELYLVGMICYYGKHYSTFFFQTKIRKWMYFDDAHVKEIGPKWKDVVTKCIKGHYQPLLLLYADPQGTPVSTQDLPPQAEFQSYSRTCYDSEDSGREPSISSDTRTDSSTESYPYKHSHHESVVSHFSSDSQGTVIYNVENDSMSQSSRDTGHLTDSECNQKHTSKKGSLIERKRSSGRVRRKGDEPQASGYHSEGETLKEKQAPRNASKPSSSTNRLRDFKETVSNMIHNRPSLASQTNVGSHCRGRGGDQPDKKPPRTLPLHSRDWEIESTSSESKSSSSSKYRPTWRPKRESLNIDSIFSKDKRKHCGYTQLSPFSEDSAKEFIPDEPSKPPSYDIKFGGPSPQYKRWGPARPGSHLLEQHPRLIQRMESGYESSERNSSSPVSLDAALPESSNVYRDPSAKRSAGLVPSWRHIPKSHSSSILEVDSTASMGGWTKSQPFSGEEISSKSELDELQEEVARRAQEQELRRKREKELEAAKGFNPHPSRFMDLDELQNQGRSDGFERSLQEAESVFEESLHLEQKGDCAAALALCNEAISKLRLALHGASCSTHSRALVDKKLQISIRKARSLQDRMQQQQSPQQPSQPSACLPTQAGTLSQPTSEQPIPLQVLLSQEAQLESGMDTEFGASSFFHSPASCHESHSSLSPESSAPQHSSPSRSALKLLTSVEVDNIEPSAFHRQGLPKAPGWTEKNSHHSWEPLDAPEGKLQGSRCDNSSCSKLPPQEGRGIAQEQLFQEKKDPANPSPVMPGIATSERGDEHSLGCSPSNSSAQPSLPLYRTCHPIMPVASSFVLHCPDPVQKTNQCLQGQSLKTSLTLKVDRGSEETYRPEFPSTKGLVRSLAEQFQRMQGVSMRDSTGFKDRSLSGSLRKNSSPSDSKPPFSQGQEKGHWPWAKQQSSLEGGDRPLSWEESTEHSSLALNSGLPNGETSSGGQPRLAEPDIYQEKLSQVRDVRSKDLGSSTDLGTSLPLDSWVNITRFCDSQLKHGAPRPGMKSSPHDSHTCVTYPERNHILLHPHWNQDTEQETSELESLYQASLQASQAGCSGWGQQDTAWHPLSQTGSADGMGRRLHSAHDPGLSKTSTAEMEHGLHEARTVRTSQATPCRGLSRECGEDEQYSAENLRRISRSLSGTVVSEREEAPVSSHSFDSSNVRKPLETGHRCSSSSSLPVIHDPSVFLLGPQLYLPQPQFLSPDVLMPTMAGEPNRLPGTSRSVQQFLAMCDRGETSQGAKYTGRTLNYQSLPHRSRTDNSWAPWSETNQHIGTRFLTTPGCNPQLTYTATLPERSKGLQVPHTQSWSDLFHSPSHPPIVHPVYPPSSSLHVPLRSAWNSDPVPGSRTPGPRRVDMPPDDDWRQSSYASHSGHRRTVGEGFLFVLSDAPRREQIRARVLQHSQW
Summary of the method: as §1

USP7 = USP7 (UniProt Q93009)
USP7, sequence (Q93009 whole entry, looked up): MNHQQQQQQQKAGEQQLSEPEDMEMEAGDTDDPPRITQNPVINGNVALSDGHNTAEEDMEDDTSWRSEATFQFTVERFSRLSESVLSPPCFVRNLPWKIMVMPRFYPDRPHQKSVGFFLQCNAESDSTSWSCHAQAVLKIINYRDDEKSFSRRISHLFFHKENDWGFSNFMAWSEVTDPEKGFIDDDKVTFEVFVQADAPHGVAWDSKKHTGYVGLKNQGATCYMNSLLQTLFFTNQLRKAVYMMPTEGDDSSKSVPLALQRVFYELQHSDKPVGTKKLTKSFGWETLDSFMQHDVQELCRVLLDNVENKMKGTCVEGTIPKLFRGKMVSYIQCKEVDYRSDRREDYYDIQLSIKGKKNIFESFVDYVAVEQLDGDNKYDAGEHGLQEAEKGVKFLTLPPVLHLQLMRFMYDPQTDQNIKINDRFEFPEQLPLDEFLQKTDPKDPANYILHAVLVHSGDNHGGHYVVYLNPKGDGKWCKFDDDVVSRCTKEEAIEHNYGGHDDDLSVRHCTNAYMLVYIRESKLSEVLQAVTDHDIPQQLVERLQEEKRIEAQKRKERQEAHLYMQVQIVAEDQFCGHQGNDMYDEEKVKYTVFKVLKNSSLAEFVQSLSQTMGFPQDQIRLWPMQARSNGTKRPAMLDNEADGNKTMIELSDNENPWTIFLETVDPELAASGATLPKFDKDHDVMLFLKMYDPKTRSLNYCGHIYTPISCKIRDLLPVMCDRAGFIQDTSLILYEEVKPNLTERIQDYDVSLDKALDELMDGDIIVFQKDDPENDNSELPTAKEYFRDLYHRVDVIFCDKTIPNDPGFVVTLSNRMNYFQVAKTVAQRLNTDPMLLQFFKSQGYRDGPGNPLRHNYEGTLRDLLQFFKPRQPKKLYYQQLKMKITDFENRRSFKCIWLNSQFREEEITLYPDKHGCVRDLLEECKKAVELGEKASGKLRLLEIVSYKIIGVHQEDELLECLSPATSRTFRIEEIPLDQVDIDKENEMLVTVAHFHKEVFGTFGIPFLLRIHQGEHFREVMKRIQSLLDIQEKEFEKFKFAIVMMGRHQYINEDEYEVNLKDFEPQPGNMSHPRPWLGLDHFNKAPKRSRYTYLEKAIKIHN
Summary of the method: as §1

USP8 = molecular target: T5, USP8 (UniProt P40818)
T5 sequence (whole entry): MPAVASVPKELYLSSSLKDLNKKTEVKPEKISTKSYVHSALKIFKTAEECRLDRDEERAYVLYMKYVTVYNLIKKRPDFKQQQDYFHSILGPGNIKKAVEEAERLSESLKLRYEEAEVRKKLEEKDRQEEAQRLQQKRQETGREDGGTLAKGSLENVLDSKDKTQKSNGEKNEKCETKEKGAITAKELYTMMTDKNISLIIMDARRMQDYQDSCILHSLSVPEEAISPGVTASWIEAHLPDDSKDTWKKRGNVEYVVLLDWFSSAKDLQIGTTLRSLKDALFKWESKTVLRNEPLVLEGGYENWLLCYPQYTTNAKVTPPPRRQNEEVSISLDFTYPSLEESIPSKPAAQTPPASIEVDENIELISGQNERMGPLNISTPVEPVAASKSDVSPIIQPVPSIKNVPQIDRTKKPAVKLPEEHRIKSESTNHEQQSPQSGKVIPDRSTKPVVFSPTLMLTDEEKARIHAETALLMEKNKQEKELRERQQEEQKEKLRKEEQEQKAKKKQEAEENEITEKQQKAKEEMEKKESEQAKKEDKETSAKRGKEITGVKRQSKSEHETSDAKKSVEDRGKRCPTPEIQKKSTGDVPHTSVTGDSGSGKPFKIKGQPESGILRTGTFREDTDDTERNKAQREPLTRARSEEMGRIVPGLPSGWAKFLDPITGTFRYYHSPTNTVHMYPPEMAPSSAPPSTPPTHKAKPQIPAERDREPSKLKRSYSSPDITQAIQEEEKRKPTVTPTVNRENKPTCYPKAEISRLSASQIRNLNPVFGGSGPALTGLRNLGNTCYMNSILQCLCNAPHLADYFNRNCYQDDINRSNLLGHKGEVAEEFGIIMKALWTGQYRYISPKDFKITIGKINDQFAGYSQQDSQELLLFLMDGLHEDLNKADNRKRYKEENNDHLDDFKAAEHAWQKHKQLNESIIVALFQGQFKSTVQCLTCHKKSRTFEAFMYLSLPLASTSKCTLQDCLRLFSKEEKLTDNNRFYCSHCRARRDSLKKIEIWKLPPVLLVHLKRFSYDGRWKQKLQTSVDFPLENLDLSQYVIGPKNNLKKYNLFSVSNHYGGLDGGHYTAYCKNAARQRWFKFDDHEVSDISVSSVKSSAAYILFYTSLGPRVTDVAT
Summary of the method: as §1

Measured: log2 ratio of Biotin-Ahx-Ub-VS probe labelling

O=C(CCl)NC1CCS(=O)(=O)c2ccccc21 (stereo not drawn)
inactive: USP42 -0.57 | USP46 -0.0772 | USP47 -0.498 | USP48 -0.471 | USP5 -0.0632 | USP54 0.689 | USP7 -0.288 | USP8 -0.538
